Source: ChEMBL document CHEMBL1961873, “Compounds: GSK PKIS; Assays: Nanosyn kinase panel” (2012)

Assays:
[1] = test system: Epidermal growth factor receptor (Homo sapiens), P00533 [T790M]; settings: at 1 µM
[2] = test system: Epidermal growth factor receptor (Homo sapiens), P00533 [L858R,T790M]; settings: at 0.1 µM
[3] = test system: Epidermal growth factor receptor (Homo sapiens), P00533 [L858R,T790M]; settings: at 1 µM
[4] = molecular target: Ephrin type-A receptor 2 (Homo sapiens) (UniProt P29317); settings: at 0.1 µM
Sequence of Ephrin type-A receptor 2 (Homo sapiens) (P29317 whole entry): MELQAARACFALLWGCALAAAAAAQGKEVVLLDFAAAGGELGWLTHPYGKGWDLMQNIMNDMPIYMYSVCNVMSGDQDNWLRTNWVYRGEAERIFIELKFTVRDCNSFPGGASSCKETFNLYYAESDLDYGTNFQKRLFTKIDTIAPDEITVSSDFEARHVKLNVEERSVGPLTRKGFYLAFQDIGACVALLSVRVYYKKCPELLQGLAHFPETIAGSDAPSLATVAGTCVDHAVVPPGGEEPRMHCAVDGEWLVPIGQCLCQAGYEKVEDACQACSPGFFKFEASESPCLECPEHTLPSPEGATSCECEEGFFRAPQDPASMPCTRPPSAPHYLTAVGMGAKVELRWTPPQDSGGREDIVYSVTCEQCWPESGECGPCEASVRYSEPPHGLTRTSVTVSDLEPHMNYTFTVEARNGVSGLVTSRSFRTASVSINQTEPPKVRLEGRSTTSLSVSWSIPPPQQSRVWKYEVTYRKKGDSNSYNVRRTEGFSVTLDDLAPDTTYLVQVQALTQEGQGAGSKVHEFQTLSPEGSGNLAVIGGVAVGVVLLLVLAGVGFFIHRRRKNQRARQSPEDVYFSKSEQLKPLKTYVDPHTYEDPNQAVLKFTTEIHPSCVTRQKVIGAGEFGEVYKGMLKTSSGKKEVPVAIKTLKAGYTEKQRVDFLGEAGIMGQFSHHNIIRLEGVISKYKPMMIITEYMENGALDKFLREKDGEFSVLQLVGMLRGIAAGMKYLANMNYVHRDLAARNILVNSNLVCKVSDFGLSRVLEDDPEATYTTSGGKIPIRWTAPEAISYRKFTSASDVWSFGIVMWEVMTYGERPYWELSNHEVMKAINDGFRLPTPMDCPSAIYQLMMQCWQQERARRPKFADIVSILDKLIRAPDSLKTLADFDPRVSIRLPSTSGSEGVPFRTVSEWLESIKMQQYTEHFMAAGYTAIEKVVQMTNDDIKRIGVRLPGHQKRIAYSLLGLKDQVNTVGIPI

[5] = molecular target: Ephrin type-A receptor 2 (Homo sapiens) (UniProt P29317); settings: at 1 µM
[6] = molecular target: T1, Ephrin type-A receptor 3 (Homo sapiens) (UniProt P29320); settings: at 0.1 µM
T1 sequence (whole entry): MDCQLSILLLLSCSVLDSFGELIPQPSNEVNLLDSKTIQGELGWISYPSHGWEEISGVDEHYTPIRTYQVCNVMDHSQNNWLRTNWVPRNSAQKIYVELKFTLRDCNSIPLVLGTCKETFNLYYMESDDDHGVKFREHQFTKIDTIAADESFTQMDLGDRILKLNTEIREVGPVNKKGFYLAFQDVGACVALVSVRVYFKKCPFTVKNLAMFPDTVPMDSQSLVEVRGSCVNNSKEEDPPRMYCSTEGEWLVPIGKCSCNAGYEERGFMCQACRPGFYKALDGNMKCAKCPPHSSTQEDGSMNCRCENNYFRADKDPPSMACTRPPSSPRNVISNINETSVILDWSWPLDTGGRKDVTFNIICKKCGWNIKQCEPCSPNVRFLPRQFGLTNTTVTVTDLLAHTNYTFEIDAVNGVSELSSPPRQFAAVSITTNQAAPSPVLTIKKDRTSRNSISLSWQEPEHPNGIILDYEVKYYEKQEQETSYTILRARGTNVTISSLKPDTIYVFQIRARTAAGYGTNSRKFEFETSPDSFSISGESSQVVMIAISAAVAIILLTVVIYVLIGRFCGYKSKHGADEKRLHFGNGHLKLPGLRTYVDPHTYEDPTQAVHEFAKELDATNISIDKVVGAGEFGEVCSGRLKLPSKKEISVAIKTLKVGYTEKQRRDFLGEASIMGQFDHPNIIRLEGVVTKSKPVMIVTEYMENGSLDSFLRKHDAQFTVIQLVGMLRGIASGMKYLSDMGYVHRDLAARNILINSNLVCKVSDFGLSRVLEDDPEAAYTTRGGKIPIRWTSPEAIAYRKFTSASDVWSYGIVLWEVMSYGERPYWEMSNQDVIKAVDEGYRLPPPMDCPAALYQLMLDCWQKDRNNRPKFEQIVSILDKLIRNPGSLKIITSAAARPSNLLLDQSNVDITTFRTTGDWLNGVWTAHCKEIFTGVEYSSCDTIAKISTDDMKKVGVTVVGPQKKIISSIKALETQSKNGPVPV

[7] = molecular target: T1, Ephrin type-A receptor 3 (Homo sapiens); settings: at 1 µM
[8] = molecular target: Ephrin type-A receptor 4 (Homo sapiens) (UniProt P54764); settings: at 0.1 µM
Sequence of Ephrin type-A receptor 4 (Homo sapiens) (P54764 whole entry): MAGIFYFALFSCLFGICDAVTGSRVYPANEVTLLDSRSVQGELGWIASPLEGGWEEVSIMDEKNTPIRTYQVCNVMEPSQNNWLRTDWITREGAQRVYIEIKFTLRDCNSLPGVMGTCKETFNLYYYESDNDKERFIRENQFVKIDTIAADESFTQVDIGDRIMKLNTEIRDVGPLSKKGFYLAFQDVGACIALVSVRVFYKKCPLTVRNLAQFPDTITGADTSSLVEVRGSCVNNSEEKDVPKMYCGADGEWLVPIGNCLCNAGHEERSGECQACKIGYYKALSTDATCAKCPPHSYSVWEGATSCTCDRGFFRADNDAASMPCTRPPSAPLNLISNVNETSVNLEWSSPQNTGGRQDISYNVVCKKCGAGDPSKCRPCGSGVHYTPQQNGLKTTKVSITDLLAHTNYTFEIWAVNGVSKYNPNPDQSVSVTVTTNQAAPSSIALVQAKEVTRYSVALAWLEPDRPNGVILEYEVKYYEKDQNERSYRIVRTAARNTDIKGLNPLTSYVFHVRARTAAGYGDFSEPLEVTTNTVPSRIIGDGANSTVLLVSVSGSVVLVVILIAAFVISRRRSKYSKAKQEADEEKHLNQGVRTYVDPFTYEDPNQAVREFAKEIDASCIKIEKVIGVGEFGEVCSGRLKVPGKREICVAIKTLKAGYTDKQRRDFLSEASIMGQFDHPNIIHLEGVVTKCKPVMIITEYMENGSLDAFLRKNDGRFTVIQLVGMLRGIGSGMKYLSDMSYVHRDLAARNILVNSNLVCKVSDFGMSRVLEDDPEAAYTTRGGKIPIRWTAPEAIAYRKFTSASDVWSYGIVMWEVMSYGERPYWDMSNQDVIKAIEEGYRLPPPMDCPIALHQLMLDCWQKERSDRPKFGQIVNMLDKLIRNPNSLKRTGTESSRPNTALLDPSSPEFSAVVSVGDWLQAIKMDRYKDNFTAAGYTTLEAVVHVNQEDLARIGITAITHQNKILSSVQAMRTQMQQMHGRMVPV

[9] = molecular target: Ephrin type-A receptor 4 (Homo sapiens) (UniProt P54764); settings: at 1 µM
[10] = molecular target: T2, Ephrin type-B receptor 2 (Homo sapiens) (UniProt P29323); settings: at 0.1 µM
T2 sequence (whole entry): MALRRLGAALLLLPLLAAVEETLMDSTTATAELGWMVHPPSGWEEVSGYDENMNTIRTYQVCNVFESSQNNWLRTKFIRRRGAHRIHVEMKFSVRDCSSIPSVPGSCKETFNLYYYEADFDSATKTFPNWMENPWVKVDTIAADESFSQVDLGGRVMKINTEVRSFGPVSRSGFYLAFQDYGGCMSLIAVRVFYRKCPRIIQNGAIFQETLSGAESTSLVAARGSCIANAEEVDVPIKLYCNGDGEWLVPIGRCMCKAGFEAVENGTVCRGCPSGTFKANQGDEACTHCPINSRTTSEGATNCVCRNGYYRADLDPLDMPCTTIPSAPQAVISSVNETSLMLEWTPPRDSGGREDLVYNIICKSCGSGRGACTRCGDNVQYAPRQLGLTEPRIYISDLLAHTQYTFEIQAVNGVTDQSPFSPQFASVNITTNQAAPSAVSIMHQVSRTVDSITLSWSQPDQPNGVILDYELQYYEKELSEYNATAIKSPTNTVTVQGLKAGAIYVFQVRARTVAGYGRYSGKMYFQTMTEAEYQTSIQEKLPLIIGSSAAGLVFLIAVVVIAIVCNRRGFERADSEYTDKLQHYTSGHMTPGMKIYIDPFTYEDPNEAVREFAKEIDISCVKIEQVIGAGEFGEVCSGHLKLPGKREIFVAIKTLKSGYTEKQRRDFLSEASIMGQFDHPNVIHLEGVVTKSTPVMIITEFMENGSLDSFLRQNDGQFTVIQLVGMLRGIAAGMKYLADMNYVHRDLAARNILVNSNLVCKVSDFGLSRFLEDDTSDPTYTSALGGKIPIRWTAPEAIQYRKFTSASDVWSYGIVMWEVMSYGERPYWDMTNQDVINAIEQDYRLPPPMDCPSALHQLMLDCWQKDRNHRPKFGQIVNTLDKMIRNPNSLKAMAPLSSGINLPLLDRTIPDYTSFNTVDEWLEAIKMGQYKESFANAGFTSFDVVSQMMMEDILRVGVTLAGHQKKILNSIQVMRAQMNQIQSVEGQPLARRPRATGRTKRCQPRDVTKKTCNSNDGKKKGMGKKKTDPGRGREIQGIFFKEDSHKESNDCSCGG

[11] = molecular target: T2, Ephrin type-B receptor 2 (Homo sapiens); settings: at 1 µM
[12] = molecular target: T3, Ephrin type-B receptor 3 (Homo sapiens) (UniProt P54753); settings: at 0.1 µM
T3 sequence (whole entry): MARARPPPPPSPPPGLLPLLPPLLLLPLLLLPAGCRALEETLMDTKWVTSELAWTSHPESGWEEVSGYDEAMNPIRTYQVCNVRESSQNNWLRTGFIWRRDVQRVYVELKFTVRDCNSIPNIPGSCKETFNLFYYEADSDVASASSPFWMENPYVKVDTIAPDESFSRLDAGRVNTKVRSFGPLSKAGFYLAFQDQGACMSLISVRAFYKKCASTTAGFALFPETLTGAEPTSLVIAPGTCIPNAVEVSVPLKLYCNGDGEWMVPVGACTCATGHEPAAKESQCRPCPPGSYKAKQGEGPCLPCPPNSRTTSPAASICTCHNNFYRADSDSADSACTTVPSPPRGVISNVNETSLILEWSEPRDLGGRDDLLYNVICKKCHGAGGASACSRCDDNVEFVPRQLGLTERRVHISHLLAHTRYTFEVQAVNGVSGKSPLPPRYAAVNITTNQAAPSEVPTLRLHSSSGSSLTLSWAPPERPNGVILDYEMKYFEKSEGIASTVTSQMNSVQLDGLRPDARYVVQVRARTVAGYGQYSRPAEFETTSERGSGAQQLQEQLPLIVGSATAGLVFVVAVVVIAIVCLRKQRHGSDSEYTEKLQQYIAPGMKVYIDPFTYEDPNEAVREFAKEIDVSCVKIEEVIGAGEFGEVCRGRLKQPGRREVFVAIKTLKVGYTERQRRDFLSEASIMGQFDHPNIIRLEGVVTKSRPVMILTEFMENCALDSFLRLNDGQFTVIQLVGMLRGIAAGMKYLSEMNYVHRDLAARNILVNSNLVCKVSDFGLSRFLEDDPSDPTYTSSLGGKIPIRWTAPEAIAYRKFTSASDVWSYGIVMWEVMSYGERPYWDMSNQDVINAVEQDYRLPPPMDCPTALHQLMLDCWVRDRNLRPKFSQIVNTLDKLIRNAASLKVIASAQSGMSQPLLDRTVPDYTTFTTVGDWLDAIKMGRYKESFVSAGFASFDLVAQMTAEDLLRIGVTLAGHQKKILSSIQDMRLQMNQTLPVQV

[13] = molecular target: T3, Ephrin type-B receptor 3 (Homo sapiens); settings: at 1 µM
[14] = molecular target: T4, Ephrin type-B receptor 4 (Homo sapiens) (UniProt P54760); settings: at 0.1 µM
T4 sequence (whole entry): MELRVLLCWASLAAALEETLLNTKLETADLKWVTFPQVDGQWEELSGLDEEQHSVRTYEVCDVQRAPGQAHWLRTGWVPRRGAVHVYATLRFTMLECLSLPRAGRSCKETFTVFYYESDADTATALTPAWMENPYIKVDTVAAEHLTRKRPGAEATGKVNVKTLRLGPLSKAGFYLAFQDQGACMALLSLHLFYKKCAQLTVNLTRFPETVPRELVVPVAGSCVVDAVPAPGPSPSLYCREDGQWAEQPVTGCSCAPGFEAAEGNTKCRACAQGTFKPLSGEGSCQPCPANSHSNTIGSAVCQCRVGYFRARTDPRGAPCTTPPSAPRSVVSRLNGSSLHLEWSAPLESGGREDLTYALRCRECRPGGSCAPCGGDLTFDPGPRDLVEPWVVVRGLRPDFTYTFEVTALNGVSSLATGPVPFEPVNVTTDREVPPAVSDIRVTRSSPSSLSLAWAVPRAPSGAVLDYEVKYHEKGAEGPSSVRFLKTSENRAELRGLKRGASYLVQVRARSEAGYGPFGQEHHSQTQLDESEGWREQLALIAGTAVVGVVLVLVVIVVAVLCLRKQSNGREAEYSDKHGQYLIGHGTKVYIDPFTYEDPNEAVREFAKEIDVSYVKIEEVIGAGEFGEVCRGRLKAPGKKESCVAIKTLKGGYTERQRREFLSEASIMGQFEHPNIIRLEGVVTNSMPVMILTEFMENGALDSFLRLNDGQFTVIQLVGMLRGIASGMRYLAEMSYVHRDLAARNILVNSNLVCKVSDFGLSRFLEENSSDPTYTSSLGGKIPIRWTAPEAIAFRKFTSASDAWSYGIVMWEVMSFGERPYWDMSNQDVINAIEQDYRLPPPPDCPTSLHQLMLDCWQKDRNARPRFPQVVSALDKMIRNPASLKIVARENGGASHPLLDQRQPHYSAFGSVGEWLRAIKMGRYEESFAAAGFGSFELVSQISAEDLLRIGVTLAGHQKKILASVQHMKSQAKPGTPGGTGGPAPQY

[15] = molecular target: T4, Ephrin type-B receptor 4 (Homo sapiens); settings: at 1 µM
[16] = molecular target: Receptor tyrosine-protein kinase erbB-2 (Homo sapiens) (UniProt P04626); settings: at 0.1 µM
[17] = molecular target: Receptor tyrosine-protein kinase erbB-2 (Homo sapiens) (UniProt P04626); settings: at 1 µM
[18] = molecular target: Receptor tyrosine-protein kinase erbB-4 (Homo sapiens) (UniProt Q15303); settings: at 0.1 µM
[19] = molecular target: Receptor tyrosine-protein kinase erbB-4 (Homo sapiens) (UniProt Q15303); settings: at 1 µM
[20] = molecular target: Tyrosine-protein kinase Fer (Homo sapiens) (UniProt P16591); settings: at 0.1 µM;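 further: reported figures are averaged percent inhibition of FER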
Sequence of Tyrosine-protein kinase Fer (Homo sapiens) (P16591 whole entry, looked up): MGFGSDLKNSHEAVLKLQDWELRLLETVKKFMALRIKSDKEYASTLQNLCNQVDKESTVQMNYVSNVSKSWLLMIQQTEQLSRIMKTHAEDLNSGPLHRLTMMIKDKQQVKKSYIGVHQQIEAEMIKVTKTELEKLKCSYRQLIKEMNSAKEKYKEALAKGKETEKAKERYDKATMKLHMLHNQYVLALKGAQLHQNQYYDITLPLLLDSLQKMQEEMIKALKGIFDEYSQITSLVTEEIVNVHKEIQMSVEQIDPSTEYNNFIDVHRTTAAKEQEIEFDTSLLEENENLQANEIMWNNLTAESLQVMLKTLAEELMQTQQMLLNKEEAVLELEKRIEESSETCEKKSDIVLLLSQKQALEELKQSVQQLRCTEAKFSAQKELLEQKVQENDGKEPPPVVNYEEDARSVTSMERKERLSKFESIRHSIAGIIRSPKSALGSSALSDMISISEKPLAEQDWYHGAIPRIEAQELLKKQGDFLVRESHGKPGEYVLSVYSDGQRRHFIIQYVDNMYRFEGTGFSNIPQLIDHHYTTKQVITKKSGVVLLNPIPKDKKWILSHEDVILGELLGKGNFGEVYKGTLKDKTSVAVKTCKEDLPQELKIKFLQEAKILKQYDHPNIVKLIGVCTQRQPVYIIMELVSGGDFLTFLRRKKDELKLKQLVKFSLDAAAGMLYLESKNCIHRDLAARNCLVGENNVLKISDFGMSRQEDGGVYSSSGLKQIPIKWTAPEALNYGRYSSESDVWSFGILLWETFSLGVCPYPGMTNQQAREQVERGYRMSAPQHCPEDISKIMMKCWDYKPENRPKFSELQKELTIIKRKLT

Sequence of Epidermal growth factor receptor (Homo sapiens), P00533 [T790M] (P00533 whole entry T790M): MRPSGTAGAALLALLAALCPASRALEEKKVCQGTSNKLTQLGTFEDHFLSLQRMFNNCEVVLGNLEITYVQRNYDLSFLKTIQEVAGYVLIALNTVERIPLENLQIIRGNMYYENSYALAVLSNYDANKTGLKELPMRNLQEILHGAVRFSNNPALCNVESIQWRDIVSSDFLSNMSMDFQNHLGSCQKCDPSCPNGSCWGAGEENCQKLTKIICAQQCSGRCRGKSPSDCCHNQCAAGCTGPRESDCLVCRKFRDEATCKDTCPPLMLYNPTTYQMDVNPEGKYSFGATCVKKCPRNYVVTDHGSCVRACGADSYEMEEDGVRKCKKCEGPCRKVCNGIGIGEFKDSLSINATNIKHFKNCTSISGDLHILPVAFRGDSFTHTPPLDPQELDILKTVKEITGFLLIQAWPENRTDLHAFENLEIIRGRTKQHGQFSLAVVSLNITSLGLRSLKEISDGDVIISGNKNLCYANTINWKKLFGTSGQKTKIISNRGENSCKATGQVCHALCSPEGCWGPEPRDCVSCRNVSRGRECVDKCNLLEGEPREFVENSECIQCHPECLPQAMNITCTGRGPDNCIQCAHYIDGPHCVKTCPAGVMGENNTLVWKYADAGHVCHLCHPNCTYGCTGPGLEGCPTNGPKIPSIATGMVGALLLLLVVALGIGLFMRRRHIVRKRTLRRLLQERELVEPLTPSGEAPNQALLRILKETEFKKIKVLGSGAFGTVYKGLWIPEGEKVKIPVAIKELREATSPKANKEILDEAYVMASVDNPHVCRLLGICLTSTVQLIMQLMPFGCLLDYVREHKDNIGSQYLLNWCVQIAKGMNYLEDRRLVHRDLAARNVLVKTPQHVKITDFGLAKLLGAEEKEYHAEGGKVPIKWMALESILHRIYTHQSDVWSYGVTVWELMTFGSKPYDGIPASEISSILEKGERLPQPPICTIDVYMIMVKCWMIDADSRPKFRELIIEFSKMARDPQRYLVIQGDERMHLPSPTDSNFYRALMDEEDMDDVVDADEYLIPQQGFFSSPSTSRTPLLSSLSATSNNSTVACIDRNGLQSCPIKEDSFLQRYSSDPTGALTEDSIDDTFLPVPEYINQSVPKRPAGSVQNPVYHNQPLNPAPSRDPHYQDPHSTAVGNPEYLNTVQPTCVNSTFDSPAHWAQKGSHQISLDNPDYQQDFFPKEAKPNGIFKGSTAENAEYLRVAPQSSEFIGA

Row | SMILES | inhibition [1] [%] | inhibition [2] [%] | inhibition [3] [%] | inhibition [4] [%] | inhibition [5] [%] | inhibition [6] [%] | inhibition [7] [%] | inhibition [8] [%] | inhibition [9] [%] | inhibition [10] [%] | inhibition [11] [%] | inhibition [12] [%] | inhibition [13] [%] | inhibition [14] [%] | inhibition [15] [%] | inhibition [16] [%] | inhibition [17] [%] | inhibition [18] [%] | inhibition [19] [%] | inhibition [20] [%]
1 | NC(=O)c1sc(-n2cnc3cc(C(F)(F)F)ccc32)cc1OCc1ccccc1Br | 0.23 | -0.11 | -0.24 | 2.18 | 0.32 | 3.31 | 1.36 | 4.57 | 8.16 | -4.03 | 4.29 | 1.68 | 3.79 | 0.19 | 1.65 | 3.19 | 4.72 | 5.4 | 14.4 | 2.82
2 | NS(=O)(=O)c1ccc(N/C=C2\C(=O)Nc3ccc4ncsc4c32)cc1 | 0.85 | 4.07 | 3.15 | 1.01 | 1.66 | 3.37 | 6.86 | 8.05 | 22.4 | 9.09 | 18.1 | 2.97 | 4.36 | 0.08 | 8.11 | 2.78 | 5.6 | 8.52 | 10.8 | 0.16
3 | CCn1c(-c2nonc2N)nc2c(C#CC(C)(C)O)ncc(OCC3CCNCC3)c21 | 3.59 | 2.99 | 3.17 | -2.64 | -3.81 | -0.49 | -1.92 | 7.43 | 7.66 | 1.63 | 7.37 | -0.37 | -1.35 | -3.5 | -2.94 | 1.27 | 5.1 | 2.93 | 3.14 | 2.18
4 | CCn1c(-c2nonc2N)nc2c(C#CC(C)(C)O)nc(O[C@@H](CN)c3ccccc3)cc21 | -1.37 | 0.5 | -1.45 | -2.73 | -4.53 | -1.47 | -0.7 | -1.14 | -4.76 | -2.94 |  | 1.57 | -3.07 | -0.46 | 1.16 | -2.68 | -2.4 | 1.38 | 3.97 | 3.77
5 | COc1cccc(COc2cc(-n3cnc4ccccc43)sc2C(N)=O)c1 | -0.01 | -1.88 | -1.62 | 1.52 | 1.85 | 2.67 | -0.49 | -0.79 | 3.39 | -2.9 | 0.89 | 0.5 | 2.27 | -2.06 | 1.33 | 2.53 | 2.65 | 1.74 | 13.2 | -2.66
6 | COc1cccc(-n2ncc3c(N/N=C/c4ccncc4)ncnc32)c1 | 5.66 | 3.61 | 8.8 | 3.25 | 15.8 | 5.89 | 6.97 | 11.1 | 35.5 | 8.96 | 30.4 | 4.72 | 3.82 | 3.92 | 13.7 | 0.91 | 5.53 | 9.63 | 20.9 | 4.97
7 | COc1cc(C=NNc2ncnc3c2cnn3Cc2ccccc2)ccc1O | -3.25 | -1.62 | -0.48 | 15.6 | 32.4 | -4.93 | 3.27 | 6.93 | 21.7 | -3.14 | 9.74 | -7.53 | -0.1 | 4.81 | 7.15 | -6.92 | -3.2 |  |  | 3.46
